Measured values as given in the supplement of paper PMC13380429.

Tested on: Vero E6 infected with SARS-CoV-2
Assay: morphology score (similarity to uninfected cells); higher = more like uninfected cells
Details: 24 h

SMILES	morphology score
COc1cc(/C=C/C(=O)CC(=O)/C=C/c2ccc(O)c(OC)c2)ccc1O [curcumin] (10 µM)	0.548
C[C@@H]([C@@H](O)c1ccc(O)cc1)N1CCC(O)(c2ccccc2)CC1 [traxoprodil] (10 µM)	-0.037
C=C1CC[C@H](O)C/C1=C/C=C1\CCC[C@]2(C)[C@@H]([C@H](C)CCCC(C)(C)O)CC[C@@H]12 [calcifediol] (10 µM)	-0.0147
CC#CCC(C)[C@H](O)/C=C/[C@@H]1[C@H]2C/C(=C/CCCC(=O)O)C[C@H]2C[C@H]1O (some centres not stated) [iloprost] (10 µM)	0.0115
COc1cc(Br)c(Nc2nc(-c3c(C)nc4ncccn34)cs2)c(Br)c1 (10 µM)	-0.31
CC(C)(N)c1nc(-c2ccc(OC(F)(F)F)cc2)c[nH]1 (10 µM)	0.0118
COc1nc(C)nc(Cl)c1NC1=NCCN1 [moxonidine] (10 µM)	0.0753
CCOc1cc2ncc(C#N)c(Nc3ccc(F)c(Cl)c3)c2cc1NC(=O)/C=C/CN(C)C [pelitinib] (10 µM)	-0.188
CC(C)c1cnn2c(NCc3ccccc3)cc(NCCCCCCN)nc12 (10 µM)	0.714
C[C@]12CCC(=O)C=C1CC[C@@H]1[C@@H]2[C@@H](O)C[C@@]2(C)[C@H]1CC[C@]2(O)C(=O)COC(=O)CCC(=O)O [hydrocortisone-hemisuccinate] (10 µM)	-0.338
C[C@H](NC(=O)Cc1cc(F)cc(F)c1)C(=O)N[C@@H]1C(=O)N(C)c2ccccc2-c2ccccc21 (10 µM)	0.18
O=C(CN1CCN(C(=O)c2ccco2)CC1)Nc1cc(C(F)(F)F)ccc1Cl (10 µM)	0.00654
